Reference: the supplement of paper PMC6555819

Experiments:
Assay in all cases: PBM binding z-score (relative to random genomic background probes); higher = stronger binding; sequences stand for … in GC…GCGATTGACAGCGTAGAATGAAGG
[1] = tested on: RARb homodimer (NR concentration 270 nM)
Summary of the method: (§1)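 The probes on custom Agilent 4×180K protein-binding microarrays were double-stranded, with 34-nt variable regions bearing direct-repeat seeds, single-nucleotide variants, half-site ablations and random human genomic background sequences. Incubation lasted 1 h with ligand-free nuclear receptor dimers in PBS pH 7.4, 2% milk, 0.02% Triton X-100, 1 mM DTT, 0.2 mg/mL BSA and 0.4 mg/ml salmon testes DNA. Antibodies against each partner (one per run) detected bound dimers, and fluorescence scans were regression-normalized. Binding z-scores take the random background probes as reference.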

[2] = tested on: RARg:RXRa (NR concentration 270 nM, RXRa partner concentration 90 nM)
Summary of the method: as §1

[3] = tested on: RARg homodimer (NR concentration 270 nM)
Summary of the method: as §1

[4] = tested on: RXRa DBDmut IVT, anti-RXR (DBD mutation: RXRa K156A/R161A, NR concentration 90 nM)
Summary of the method: as §1

[5] = tested on: RXRa homodimer (NR concentration 180 nM)
Summary of the method: as §1

[6] = tested on: THRa:RXRa (NR concentration 90 nM, RXRa partner concentration 90 nM)
Summary of the method: as §1

[7] = tested on: THRa homodimer (NR concentration 90 nM)
Summary of the method: as §1

[8] = tested on: VDR homodimer (NR concentration 270 nM)
Summary of the method: as §1

GCTGCTGGGTCAACTGATGGTCAGCTAAAGCTCG
PBM binding z-score [1]: 3.36 | PBM binding z-score [2]: 5.04 | PBM binding z-score [3]: 4.22 | PBM binding z-score [4]: 1.22 | PBM binding z-score [5]: 3.13 | PBM binding z-score [6]: 2.41 | PBM binding z-score [7]: 0.228 | PBM binding z-score [8]: -0.125

TCTTGTAGATCAGCAGGTTATGAAAGCTGGCCAA
PBM binding z-score [1]: -0.0555 | PBM binding z-score [2]: -0.168 | PBM binding z-score [3]: -0.428 | PBM binding z-score [4]: 0.64 | PBM binding z-score [5]: 0.311 | PBM binding z-score [6]: 0.276 | PBM binding z-score [7]: -0.466 | PBM binding z-score [8]: -0.405

AGTCAAAGTTCATCTAGGTAACGTAAGATATGCT
PBM binding z-score [1]: 4.07 | PBM binding z-score [2]: 5.59 | PBM binding z-score [3]: 6.2 | PBM binding z-score [4]: 4.76 | PBM binding z-score [5]: 4.97 | PBM binding z-score [6]: 3.05 | PBM binding z-score [7]: 0.224 | PBM binding z-score [8]: 4.94

CCTAGTTGGTCAAGTTCACACACGCTATAGGTAC
PBM binding z-score [1]: 3.1 | PBM binding z-score [2]: 2.45 | PBM binding z-score [3]: 2.72 | PBM binding z-score [4]: 3.31 | PBM binding z-score [5]: 2 | PBM binding z-score [6]: 2.12 | PBM binding z-score [7]: 1.46 | PBM binding z-score [8]: 5.29

GCTCGGACGACAAGGTCAGAGCTTTGTCCGTAGA
PBM binding z-score [1]: 2.73 | PBM binding z-score [2]: 2.72 | PBM binding z-score [3]: 3.07 | PBM binding z-score [4]: 0.365 | PBM binding z-score [5]: 2.23 | PBM binding z-score [6]: 2.54 | PBM binding z-score [7]: 0.94 | PBM binding z-score [8]: 0.617

ATATGTACGTTAAGGGTCATTCAGGTTGGTTCGC
PBM binding z-score [1]: 3.82 | PBM binding z-score [2]: 3.89 | PBM binding z-score [3]: 2.96 | PBM binding z-score [4]: 2.12 | PBM binding z-score [5]: 4.64 | PBM binding z-score [6]: 3.3 | PBM binding z-score [7]: 1.45 | PBM binding z-score [8]: 4.32

CGAACTAAGTCAGAACAGGACAGTGAAGGATGAT
PBM binding z-score [1]: 0.68 | PBM binding z-score [2]: 0.103 | PBM binding z-score [3]: 0.431 | PBM binding z-score [4]: 0.106 | PBM binding z-score [5]: 0.167 | PBM binding z-score [6]: 1.14 | PBM binding z-score [7]: -0.281 | PBM binding z-score [8]: -0.107

CCGACTGGGGCCTAAGGTTACCATAAGCCAGCCC
PBM binding z-score [1]: 1.1 | PBM binding z-score [2]: 0.451 | PBM binding z-score [3]: -0.117 | PBM binding z-score [4]: -0.875 | PBM binding z-score [5]: 0.652 | PBM binding z-score [6]: 2 | PBM binding z-score [7]: 1.26 | PBM binding z-score [8]: 0.0794

TGAATGAGGATATAAGATCAGGGAACGTTGCAAA
PBM binding z-score [1]: -0.689 | PBM binding z-score [2]: 0.125 | PBM binding z-score [3]: 0.402 | PBM binding z-score [4]: -0.562 | PBM binding z-score [5]: 0.189 | PBM binding z-score [6]: 0.534 | PBM binding z-score [7]: -0.316 | PBM binding z-score [8]: -0.0248

CAGCCTAGGCCAGGGCCAGTATAGGAGGAACGTT
PBM binding z-score [1]: -0.366 | PBM binding z-score [2]: -0.536 | PBM binding z-score [3]: 0.11 | PBM binding z-score [4]: -1.57 | PBM binding z-score [5]: -0.601 | PBM binding z-score [6]: -0.884 | PBM binding z-score [7]: -0.601 | PBM binding z-score [8]: -0.322

CGAGCTAGGTCATCCAGGACAGTGAATACATTGA
PBM binding z-score [1]: 3.01 | PBM binding z-score [2]: 3.93 | PBM binding z-score [3]: 4.72 | PBM binding z-score [4]: 1.97 | PBM binding z-score [5]: 2.89 | PBM binding z-score [6]: 3.48 | PBM binding z-score [7]: 1.79 | PBM binding z-score [8]: 1.91

CGTCCAAGGTCAATGCTAGGTCAGTAAAAGCATT
PBM binding z-score [1]: 4.89 | PBM binding z-score [2]: 7.54 | PBM binding z-score [3]: 6.94 | PBM binding z-score [4]: 3.31 | PBM binding z-score [5]: 5.24 | PBM binding z-score [6]: 4.28 | PBM binding z-score [7]: 2.63 | PBM binding z-score [8]: 2.92

CATTACGGGTCACTCCAGGTTATAGCATCGGAGT
PBM binding z-score [1]: 3.31 | PBM binding z-score [2]: 4.59 | PBM binding z-score [3]: 4.57 | PBM binding z-score [4]: 1.53 | PBM binding z-score [5]: 4.65 | PBM binding z-score [6]: 5.06 | PBM binding z-score [7]: 0.963 | PBM binding z-score [8]: 1.83

CCTTACGGGTCACGAGGTTATTGCACGACGAGCG
PBM binding z-score [1]: 4.19 | PBM binding z-score [2]: 6.12 | PBM binding z-score [3]: 5.46 | PBM binding z-score [4]: 1.83 | PBM binding z-score [5]: 7.15 | PBM binding z-score [6]: 3.67 | PBM binding z-score [7]: 1.4 | PBM binding z-score [8]: 2.55

TCATTTAGGTAAAGGTGAAAGTCGAACGATATGA
PBM binding z-score [1]: 1.52 | PBM binding z-score [2]: 1.74 | PBM binding z-score [3]: 1.44 | PBM binding z-score [4]: 0.874 | PBM binding z-score [5]: 2.07 | PBM binding z-score [6]: 2.01 | PBM binding z-score [7]: 0.0517 | PBM binding z-score [8]: 0.0443

AGATCGAGGGCAATGAGTTGATAGCACGGGTGGC
PBM binding z-score [1]: 1.18 | PBM binding z-score [2]: 0.862 | PBM binding z-score [3]: 1.38 | PBM binding z-score [4]: 1.73 | PBM binding z-score [5]: 0.854 | PBM binding z-score [6]: 0.856 | PBM binding z-score [7]: 0.0154 | PBM binding z-score [8]: 2.44

GCTTACGGGTCAAAGGTTATACCATGAATAGAAT
PBM binding z-score [1]: 3.74 | PBM binding z-score [2]: 6.93 | PBM binding z-score [3]: 4.71 | PBM binding z-score [4]: 2.59 | PBM binding z-score [5]: 9.41 | PBM binding z-score [6]: 4.17 | PBM binding z-score [7]: 0.206 | PBM binding z-score [8]: 1.77

CCTCGGAGTACAACAGGAGGTCAGAGCTGCCAGA
PBM binding z-score [1]: 2.99 | PBM binding z-score [2]: 3.01 | PBM binding z-score [3]: 2.39 | PBM binding z-score [4]: 1.27 | PBM binding z-score [5]: 1.86 | PBM binding z-score [6]: 2.16 | PBM binding z-score [7]: 0.436 | PBM binding z-score [8]: 1.47

CCGACTGCGGCAAGGTTACCATAACGCACAGCCA
PBM binding z-score [1]: 1 | PBM binding z-score [2]: 0.707 | PBM binding z-score [3]: 0.42 | PBM binding z-score [4]: 0.215 | PBM binding z-score [5]: 1.07 | PBM binding z-score [6]: 1.4 | PBM binding z-score [7]: 0.537 | PBM binding z-score [8]: 0.321

ATCTCTAGGTAACAAATTCAGTGAAAGAGAGGAC
PBM binding z-score [1]: 0.688 | PBM binding z-score [2]: 0.707 | PBM binding z-score [3]: 0.762 | PBM binding z-score [4]: -0.0663 | PBM binding z-score [5]: 0.508 | PBM binding z-score [6]: 1.02 | PBM binding z-score [7]: 0.762 | PBM binding z-score [8]: 0.435

GTACCAAGGTGAATAGGTCGTCGATGAGTAGGCG
PBM binding z-score [1]: 2.07 | PBM binding z-score [2]: 2.91 | PBM binding z-score [3]: 1.67 | PBM binding z-score [4]: -0.36 | PBM binding z-score [5]: 2.1 | PBM binding z-score [6]: 2.11 | PBM binding z-score [7]: 0.363 | PBM binding z-score [8]: -0.13

ATCTCTAGGTAACCAAGTTCAGTGCATGCCGAAC
PBM binding z-score [1]: 1.69 | PBM binding z-score [2]: 0.735 | PBM binding z-score [3]: 0.952 | PBM binding z-score [4]: 1.12 | PBM binding z-score [5]: 0.814 | PBM binding z-score [6]: 1.62 | PBM binding z-score [7]: 0.968 | PBM binding z-score [8]: 3.1

AATACAGGGGCATCGTAGGCCAGAGTACGCACAG
PBM binding z-score [1]: 1.13 | PBM binding z-score [2]: 0.978 | PBM binding z-score [3]: 1.23 | PBM binding z-score [4]: 0.834 | PBM binding z-score [5]: 0.784 | PBM binding z-score [6]: 2.47 | PBM binding z-score [7]: -0.358 | PBM binding z-score [8]: 1.15

CAAACTAGGTCACAGAGGTCAAAATCCGTGCGTA
PBM binding z-score [1]: 5.16 | PBM binding z-score [2]: 7.05 | PBM binding z-score [3]: 7.16 | PBM binding z-score [4]: 3.22 | PBM binding z-score [5]: 7.21 | PBM binding z-score [6]: 4.7 | PBM binding z-score [7]: 2.77 | PBM binding z-score [8]: 5.94

ATCTCTAGGTAAGACTCAGTTTAGTGAAGAACGC
PBM binding z-score [1]: 0.134 | PBM binding z-score [2]: 0.228 | PBM binding z-score [3]: 0.235 | PBM binding z-score [4]: 0.443 | PBM binding z-score [5]: -0.191 | PBM binding z-score [6]: 0.364 | PBM binding z-score [7]: 0.619 | PBM binding z-score [8]: 0.252

ATCGAAAGGTCGAAGGTGAGTATCCCCACCCGAA
PBM binding z-score [1]: 2.43 | PBM binding z-score [2]: 3.95 | PBM binding z-score [3]: 3.71 | PBM binding z-score [4]: 0.658 | PBM binding z-score [5]: 4.73 | PBM binding z-score [6]: 2.36 | PBM binding z-score [7]: 0.377 | PBM binding z-score [8]: 0.132

TCTCGTAGGACACGAAAGGTCAGAGCTCGACATC
PBM binding z-score [1]: 4.53 | PBM binding z-score [2]: 4.69 | PBM binding z-score [3]: 5.29 | PBM binding z-score [4]: 1.16 | PBM binding z-score [5]: 4.44 | PBM binding z-score [6]: 3.28 | PBM binding z-score [7]: 0.778 | PBM binding z-score [8]: 0.852

ATAATGAGGTTAAGATCAGGGAAACAGAATACAT
PBM binding z-score [1]: 0.864 | PBM binding z-score [2]: 2.47 | PBM binding z-score [3]: 1.96 | PBM binding z-score [4]: 1.16 | PBM binding z-score [5]: 2.68 | PBM binding z-score [6]: 2.74 | PBM binding z-score [7]: 1.02 | PBM binding z-score [8]: 0.406

ACAGACAGGTGAGTGAAGATAACTCAGCTGGACG
PBM binding z-score [1]: -0.405 | PBM binding z-score [2]: 0.185 | PBM binding z-score [3]: 0.475 | PBM binding z-score [4]: -0.658 | PBM binding z-score [5]: 0.111 | PBM binding z-score [6]: -0.344 | PBM binding z-score [7]: -0.684 | PBM binding z-score [8]: -0.624
